Test results reported in the supplement of paper PMC6555819.

Legend:
Test in all cases: PBM binding z-score (relative to random genomic background probes); higher = stronger binding; sequences stand for … in GC…GCGATTGACAGCGTAGAATGAAGG
[1] = system: RARb homodimer (NR concentration 270 nM)
Method in brief: (§1)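 Custom Agilent 4×180K protein-binding microarrays carried double-stranded probes, each with a 34-nt variable region. These regions held direct-repeat seeds, single-nucleotide variants, half-site ablations and random human genomic background sequences. Ligand-free nuclear receptor dimers were incubated on the arrays for 1 h, antibodies against each partner (one per run) detected binding, and scanned fluorescence was regression-normalized. Binding z-scores take the random background probes as reference.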

[2] = system: RARg homodimer (NR concentration 270 nM)
Method in brief: as §1

[3] = system: RXRa DBDmut IVT, anti-RXR (DBD mutation: RXRa K156A/R161A, NR concentration 90 nM)
Method in brief: as §1

[4] = system: RXRa homodimer (NR concentration 180 nM)
Method in brief: as §1

[5] = system: THRa:RXRa (NR concentration 90 nM, RXRa partner concentration 90 nM)
Method in brief: as §1

[6] = system: THRa homodimer (NR concentration 90 nM)
Method in brief: as §1

[7] = system: VDR:RXRa (NR concentration 270 nM, RXRa partner concentration 90 nM)
Method in brief: as §1

[8] = system: VDR homodimer (NR concentration 270 nM)
Method in brief: as §1

[9] = system: RARg:RXRa (NR concentration 270 nM, RXRa partner concentration 90 nM)
Method in brief: as §1

Sequence	PBM binding z-score [1]	PBM binding z-score [2]	PBM binding z-score [3]	PBM binding z-score [4]	PBM binding z-score [5]	PBM binding z-score [6]	PBM binding z-score [7]	PBM binding z-score [8]	PBM binding z-score [9]
CCTACTGGGCCAAAGGACATTGATTCCAATGCTC	0.475	0.664	-0.27	0.166	-0.11	-0.145	-0.439	-0.13	–
TGAATGACGTTAAAGATCAGGGAACGTGGCGTCG	-0.807	0.113	-0.922	–	-0.478	-0.747	–	-0.61	0.00646
CGAACTAGGTCATCGAGGACAGTGAATACATTGA	3.3	5.19	2.23	3.01	4.11	2.51	–	2.73	–
ATAAGTAGGTTAGGGTCATTCAGAAAGTAGGGAA	3.7	3.3	2.39	5.12	4.31	3.58	4.88	4.32	–
ACTAGTTGGTCACCTGAGGTCACACACAATTCGG	4.6	4.96	1.53	–	5.34	5.66	–	5.13	4.66
TCTCGGAGGACACGAAAGGTCAGTGCTCGACATC	4.96	5.21	1.23	3.34	3.49	1.51	2.92	1.24	–
AGTCAAAGTTCATCTAGGTATCGTAAGATATGCT	3.84	5.99	4.54	–	2.8	-0.179	–	5.25	5.45
CCTTACGGGTAACTCCAGGTTATAGCATCGGAGT	0.239	0.528	-0.483	0.381	3.22	0.292	0.375	0.21	–
CGAACTAGGTCAACGACAGTGAATCTCCGCACGC	2.87	4.2	1.61	2.45	2.54	1.08	1.27	0.435	–
CCTACTGGGCCAATAAGGTCATTGATGCCGATAA	3.48	2.87	1.09	2.78	4	3.44	5.29	2.76	–
CCTAGTTGGTCAAGGTCACACATGCTATAGGTAC	4.33	4.71	2.2	4.11	3.96	4.12	–	3.99	–
ATCGAAATGTCGTGAGGTGAGTATACAGAAAGGC	0.113	0.683	-0.3	0.0827	1.74	1.16	-0.0568	-0.224	–
CCTACGGGGCCAAGGTCATTGATCAGTCAAAGCA	3.51	3.77	1.21	–	3.47	2.04	–	3.09	4.02
TCTCGGATGACACGAAAGGTCAGAGCTCGACATC	4.3	3.99	1.08	–	2.79	0.526	–	0.594	4.19
CGAACTAGGTGATTGACAGGACAGTGAATAGTAA	0.647	0.266	0.246	-0.176	0.755	0.252	-0.0545	0.00262	–
ATCGAAAAGTCGAAGGTGAGTATACCCACCCGAA	-0.251	0.586	-0.665	–	0.0744	-0.357	–	-0.0912	0.436
CCTGCTAGGTCAATGGTCAGCTCAAGCAGCTCGC	3.02	4.32	1.88	1.92	2.23	0.708	0.923	0.174	–
ATCGAAAGGTCGACGAGGAGAGTATACACCGTTT	2.37	3.81	1.18	3.91	2.27	-0.0264	3.3	0.681	–
CCTTACGGGTCACTGACAGGTCATAGCATTTGGA	4.59	5.71	1.79	6.67	3.98	0.878	5.38	2.15	–
TCGAGTGGGTTACGGGGGCATTCAGGGATGAAGA	2.26	2.35	2.33	2.74	4.08	2.2	4.27	3.66	–

Sequence	PBM binding z-score [1]	PBM binding z-score [2]	PBM binding z-score [3]	PBM binding z-score [4]	PBM binding z-score [5]	PBM binding z-score [6]	PBM binding z-score [7]	PBM binding z-score [8]	PBM binding z-score [9]
CAAACTAGGTCACGAAAGGTCAAAGCCGAATGAC	5.98	8.56	2.11	–	5.07	2.55	–	3.58	8.01
TGGCCTAGGTCATGGGCCAGTATACCACGCGAAC	2.96	5.07	-0.28	3.6	2.83	0.639	–	-0.0403	–
CCTTACGGGTCAAGGTTGTAGCACGGGTGGTACG	3.2	4.07	0.452	–	2.38	0.122	–	1.18	4.54
TCTCGGAGGACACGAAGGTCAGCGCTTTCCAGAG	3.93	4.24	0.82	2.38	3.23	1.21	2.35	1.46	–
GATACAGGGTCAGCTAGAGGTCAGAGTATGGAAA	5.26	7.07	1.95	7.42	4.49	1.85	6.14	3.45	–
ATCGAAACGTCGACGAGGTGAGTATACACCGTTT	-0.247	0.527	-0.148	0.362	1.1	0.23	-0.119	-0.146	–
CGTCCAAGGTCATGGGAGGTCAGTGAAGACAGAT	5.85	7.97	3.73	7.56	5.51	3.83	7.07	4.5	–
ACTCGGAGGGCAAAGGTCAGAGCTACGCCAGTGA	4.39	5.86	1.7	–	3.36	-0.408	–	1.05	7.23
CCTTACGGGTCCCTGACAGGTTATAGCATTTGGA	0.357	0.233	-0.553	0.295	0.389	-0.0756	-0.165	0.0432	–
CCTACTGGGCCAAAGGCCATTGATTCCAATGCTC	0.736	0.568	-0.726	-0.132	-0.0621	-0.567	–	-0.468	–
ACTCGGAGGACAAACGTCAGAGCTACGCCAGTGA	0.0238	1.15	0.497	-0.425	0.312	-0.476	–	-0.183	–
CCTACTGGGCCAAGGTCATTGAGCAGTCAAAGCA	3.03	3.23	1.23	3.66	3.23	2.18	3.07	2.65	–
GATACAGGGTCAGCTAGAGGGCAGAGTATGGAAA	4.04	5.53	1.71	4.61	3.18	1.05	4.22	1.68	–
TCTAGTTGGTGACGGAGGTCACACACGACGGGTA	3.88	3.21	0.917	4.29	3.41	2.23	–	1.83	–
CAGCCTAGTTCAGGGCCAGTATAGGAGGAACGTT	0.7	0.665	0.532	0.15	-0.00106	-0.234	-0.0838	0.209	–
ATCGAATGGTCGAGGTGAGTATAGAGAAAGGGAA	0.319	0.76	-0.577	0.118	0.936	0.55	-0.226	-0.57	–
AGCGAAAGGTCGAAGGTGAGTATACCCACCCGAA	2.44	4.05	0.876	5.09	2.04	-0.329	2.8	0.312	–
CCTACTGGGTCATTCAGAGGTCATTGATCATATG	5.21	5.46	2.77	5.75	4.32	2.15	–	4.41	–
TGTCAAAGCTCAAAGGTAACGTAAGTATCCACAC	0.284	0.498	-1	0.764	1.25	-0.706	–	-0.613	–
CCTTACGGGTCAGGGTTATAGCACGGGTGGTACG	2.89	3.8	-0.999	3.87	2.29	0.154	–	0.894	–

Sequence	PBM binding z-score [1]	PBM binding z-score [2]	PBM binding z-score [3]	PBM binding z-score [4]	PBM binding z-score [5]	PBM binding z-score [6]	PBM binding z-score [7]	PBM binding z-score [8]	PBM binding z-score [9]
GCTGCTAGGTCAACTGATGGTGAGCTAAAGCTCG	3.06	5.32	1.5	2.69	2.86	0.689	–	-0.42	–
ATCGAAAGGTCGAGGAGGTGAGTATACACCGTTT	2.92	4.23	0.868	4.21	2.85	-0.12	–	0.435	–
ACTAATTGGTCAGCTGAGGTCACACACAATTCGG	4.72	4.46	1.68	4.65	5.12	5.41	–	3.46	–
TAGCCTAGGTCATTGGGCTAGTATAGTACGCATC	2.59	4.2	1.47	2.84	2.71	0.251	–	0.989	–
TAGCCTAGCTCATTCAGGGGCCAGTATAGAAAGC	-0.0305	-0.378	-0.495	-0.481	-0.465	-0.799	–	-0.369	–
TCGAGTAGGTTACGTGGGCATTCAGGGATGAAGA	0.175	0.607	0.0477	0.631	0.726	-0.426	–	-0.34	–
AATACAGGGTCCTCGTAGGCCAGAGTACGCACAG	0.334	0.183	-0.129	0.449	1.16	0.203	–	0.487	–
CCTAGCAGGCCAGGTTCACTCAAGCATTTCGCTT	0.543	0.106	2.28	0.844	0.5	0.0438	–	3.42	–
CGAACTAGGTCACCAGGACAGCGAAGAGGTTGGA	3.27	5.1	1.22	3.19	3.27	1.62	–	0.423	–
CGAACTAAGTCATTGACAGGACAGTGAATAGTAA	-0.122	0.434	0.322	-0.0903	0.19	-0.56	–	-0.385	–
CGAACTAGGTCAAAAGACAGTGAAAGGCGACGTA	1.72	3.68	1.21	2.54	1.64	-0.0657	–	-0.0484	–
TTACCGAGGTGAAAGGTCGTTGATGCACGCCTTG	2.67	1.87	0.775	6.76	3.7	0.983	–	1.47	–
CGAACTAGGTCAAAGGACAGGGAAAGGCGACGTA	3.14	4.68	1.07	2.78	2.49	0.631	–	0.464	–
TAGCCTAGGTCATTCAGGGGTCAGTATAGAAAGC	5.2	6.28	2.75	5.8	4.22	2.13	–	4.47	–
TATCCTAGGTCAGATCGGGCCAGTATACGCTATA	2.53	3.86	0.36	2.21	4.25	0.858	–	0.237	–
GCTTACGGGTCAAAAGTTATAGCATGAATAGAAT	2.05	3.15	1.93	4.84	2.08	-0.478	–	0.684	–
CCTCGGAGGACAACCGGAGGTCAGAGCTGCCAGA	3.53	3.47	0.243	1.86	3.14	1.3	–	1.41	–
CAAACTAGGTCAAAGGTCAAACTCGAGCCAACCA	5.32	8.15	3.04	10.5	4.85	2.14	–	4.14	–
TAGCCTAGGTCATGCGGGCCAGCATAGTGTCGGC	2.9	4.27	0.374	3.13	3	0.747	–	0.502	–
